Source: PubChem BioAssay

Tested on: Plasmodium falciparum Sir2 (PF13_0152, Sir2A)
Test: Plasmodium falciparum Sir2A binding compounds – biochemical, small-molecule microarray, 635 nm fluorescence, primary screen (AID 1098);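 further: score merges spot fluorescence intensity with its signal-to-noise ratio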
Settings: fluorescence 635 nm, higher = more signal
With `COc1ccc([Si](C)(C)[C@@H]2[C@@H](CCO)O[C@]3(C(=O)N(Cc4ccc(N5C(=O)c6ccccc6Oc6ccccc65)cc4)c4ccccc43)[C@H]2C)cc1` the composite z-score was -0.364.
With `O=C1O[C@@H](c2ccccc2)[C@@H](c2ccccc2)N2[C@@H](c3ccc(O)cc3)[C@]3(C(=O)Nc4ccc(C#CC5(O)CCCCCC5)cc43)[C@@H](C(=O)N3CCN(c4ncccn4)CC3)[C@H]12` the composite z-score was 0.479.
Compound `COCCCNC(=O)[C@@]1(C)c2ccccc2C(=O)N(c2ccc(C)cn2)[C@H]1c1ccc(CO)cc1` has a composite z-score of 0.963.
For `COc1ccc([Si](C)(C)[C@H]2[C@H](CCO)O[C@@]3(C(=O)N(Cc4cccc(N5CCOC5=O)c4)c4ccccc43)[C@@H]2C)cc1`, the composite z-score was 1.17.
With `O=C(N1CCOCC1)[C@@]1(CCS(=O)(=O)c2ccccc2)COC(c2ccc(OCCCO)cc2)=N1` the composite z-score was 0.495.
In the case of `COCCOC(=O)N1C(=O)[C@@]2(c3cc(C#Cc4ccc(OC)cc4)ccc31)[C@H](C(N)=O)[C@H]1C(=O)O[C@H](c3ccccc3)[C@H](c3ccccc3)N1[C@@H]2c1ccc(OCCO)cc1`, the composite z-score is reported as 1.43.
`C=C[C@H](C)[C@H](OC(=O)Nc1ccc(SC)cc1)c1ccc(O)c2ccccc12` gave a composite z-score of 0.454.
`C=C(CCCC)/C(=C/C[C@H](OC(=O)c1ccncc1)c1ccc(CO)o1)c1cc(C(=O)OC)ccc1OC` showed a composite z-score of 1.21.
With `CN1C(=O)C2C=CC(C(O)c3cccc4ccccc34)N(NC(=O)OC(C)(C)C)C2C1=O` (stereo unspecified) the composite z-score was 1.37.
`COc1cc2c(cc1OC)CN(C(=O)[C@@H]1[C@H]3C(=O)O[C@H](c4ccccc4)[C@H](c4ccccc4)N3[C@H](c3ccc(OCCO)cc3)[C@@]13C(=O)Nc1ccc(C#CCCO)cc13)CC2` showed a composite z-score of 1.18.
For `NCCCCCCNC(=O)[C@H]1C[C@H]2C(=O)N3CCC[C@H]3C(=O)N2[C@H]1c1ccc(O)cc1`, the composite z-score was 1.22.
`C[C@H]1NC(=O)C([C@@H](C)OCc2ccccc2)NC(=O)[C@@]23C(=O)N[C@@H](Cc4ccccc4)C2[C@H](C)[C@@]2(C)O[C@H]2C3/C=C/CC/C=C/CNC1=O` (stereo partly specified) showed a composite z-score of -0.0404.
For `O=C1O[C@@H](c2ccccc2)[C@@H](c2ccccc2)N2[C@@H](c3ccc(O)cc3)[C@]3(C(=O)Nc4ccc(C#CC5=CCCCC5)cc43)[C@@H](C(=O)Nc3nc4ccccc4s3)[C@H]12`, the composite z-score was 1.61.
`CC(C)(C)N1CC=CC23O[C@@H]4C=CCCOC(=O)C4[C@H]2C(=O)N(CCCO)[C@@H]3C1=O` (stereo partly specified) showed a composite z-score of -0.992.
With `CN(C)CCCCNC(=O)[C@H]1C[C@H]2C(=O)N[C@@H](CCCC[N+](C)(C)C)C(=O)N2[C@H]1c1cccc(OCCO)c1` the composite z-score was 1.57.
Compound `CCCCC(CC)C(O)C1C=CC2C(=O)NC(=O)C2N1Nc1ccccn1` (stereo unspecified) has a composite z-score of 0.768.
Compound `C[N+](C)(C)CCCCCCNC(=O)[C@@H]1C[C@@H]2C(=O)NCC(=O)N2[C@@H]1c1cccc(OCCO)c1` has a composite z-score of 1.23.
For `CCCCC=C[C@@H](NC(=O)CCc1ccccc1)c1ccccc1`, the composite z-score was 0.956.
`C[N+](C)(C)CCCCCCNC(=O)[C@H]1C[C@H]2C(=O)N3CCC[C@H]3C(=O)N2[C@H]1c1cccc(OCCO)c1` showed a composite z-score of 1.66.
`COc1cccc(C)c1NC(=O)O[C@H]1[C@H](OC(=O)Nc2ccccc2)[C@H](OC(=O)Nc2ccccc2)[C@@H](OC)O[C@@H]1CO` gave a composite z-score of 1.1.
Compound `CC(C)NC(=O)[C@@]1(Cc2ccccc2I)c2ccccc2C(=O)N(Cc2ccccc2C(F)(F)F)[C@H]1c1ccc(CO)cc1` has a composite z-score of 1.75.
For `COCCCNC(=O)[C@@]1(Cc2ccccc2CN=[N+]=[N-])N=C(c2ccc(OCCCO)cc2)O[C@H]1c1ccccc1N=[N+]=[N-]`, the composite z-score was 1.61.
`C=C(C)[C@@H]1CC=C(C(O)C2C=CC3C(=O)N(C4CCCCC4)C(=O)C3N2Nc2ccc(OC)cc2)CC1` (stereo partly specified) showed a composite z-score of 1.37.
In the case of `C=CCC(OC(C)=O)[C@@H]1[C@@H](N(Cc2ccc(-c3ccccc3)cc2)C(=O)Cc2ccc(OC)cc2)c2cc(OCCCO)ccc2N1C(=O)c1ccc(-c2ccccc2)cc1` (stereo partly specified), the composite z-score is reported as -0.0063.
For `CC(C)=CCCC(C)=CC(O)C1C=CC2C(=O)N(c3ccccc3)C(=O)C2N1Nc1ccc([N+](=O)[O-])cc1` (stereo unspecified), the composite z-score was 1.29.

Tested on: not listed separately
Test: probe aDKK1 binding to arrayed compounds – biochemical, biotinylated probe, 635/667 nm fluorescence, primary screen (AID 1099);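 further: score merges 667nm spot fluorescence with signal to noise across triplicate slides; reference of the scale not given here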
Settings: small-molecule microarray, higher = more signal
With `COC(=O)[C@H]1N=C(c2ccc(OCCCO)cc2)O[C@H]1c1ccccc1CN=[N+]=[N-]` the composite z-score was 0.613.
`C[N+](C)(C)CCCCNC(=O)[C@H]1C[C@H]2C(=O)NCC(=O)N2[C@H]1c1ccc(O)cc1` showed a composite z-score of 0.0645.
Work on `CN(C)CCCCCCNC(=O)[C@@H]1C[C@@H]2C(=O)NCC(=O)N2[C@@H]1c1ccc(O)cc1` yielded a composite z-score of -0.0528.
For `COc1ccc(C#Cc2ccc3c(c2)[C@]2(C(=O)N3)[C@H](c3ccc(OCCO)cc3)N3[C@H](c4ccccc4)[C@H](c4ccccc4)OC(=O)[C@H]3[C@@H]2C(=O)N2CCN(c3ncccn3)CC2)cc1`, the composite z-score was -0.0149.
For `[N-]=[N+]=NCc1ccccc1[C@H]1OC(c2ccc(OCCCO)cc2)=N[C@@]1(Cc1ccccc1)C(N)=O`, the composite z-score was 1.19.
For `C#CCOC(=O)N[C@H](C=CCCCC)c1ccccc1`, the composite z-score was 0.326.
Compound `COc1cccc(C[C@H]2C[C@@H](CO[Si](C(C)C)(C(C)C)C(C)C)N3C(=O)[C@]4(C(C)=O)O[C@]23[C@H]2C(=O)N(C)C(=O)[C@H]24)c1` has a composite z-score of -0.0616.
`C=C(COC)/C(=C/C[C@@H](OC(=O)c1ccncc1)c1cccc(OCCO)c1)c1cc(C(=O)OC)ccc1OC` showed a composite z-score of -0.183.
`C[N+](C)(C)CCCC[C@@H]1NC(=O)[C@@H]2C[C@H](C(=O)NCCCCCNC(=O)CS)[C@H](c3cccc(OCCO)c3)N2C1=O` showed a composite z-score of -0.14.
Compound `CCCCCCCCCCC(O)C1C=CC2C(=O)NC(=O)C2N1Nc1ccccn1` (stereo unspecified) has a composite z-score of 0.482.
`CCOC(=O)C[C@H]1[C@H](OC(=O)c2ccc(C(=O)c3ccccc3)cc2)[C@@H](NC(=O)C2CCCCC2)c2cc(OCCCO)ccc2N1C(=O)Cc1ccc(OC)cc1` showed a composite z-score of 0.765.
In the case of `COc1ccc([Si](C)(C)[C@@H]2[C@@H](CCO)O[C@]3(C(=O)N(Cc4ccc(N5C(=O)c6ccccc6Oc6ccccc65)cc4)c4ccccc43)[C@H]2C)cc1`, the composite z-score is reported as -0.0754.
`O=C1O[C@@H](c2ccccc2)[C@@H](c2ccccc2)N2[C@@H](c3ccc(O)cc3)[C@]3(C(=O)Nc4ccc(C#CC5(O)CCCCCC5)cc43)[C@@H](C(=O)N3CCN(c4ncccn4)CC3)[C@H]12` gave a composite z-score of -0.125.
Work on `COCCCNC(=O)[C@@]1(C)c2ccccc2C(=O)N(c2ccc(C)cn2)[C@H]1c1ccc(CO)cc1` yielded a composite z-score of -0.748.
Compound `COc1ccc([Si](C)(C)[C@H]2[C@H](CCO)O[C@@]3(C(=O)N(Cc4cccc(N5CCOC5=O)c4)c4ccccc43)[C@@H]2C)cc1` has a composite z-score of -0.165.
In the case of `O=C(N1CCOCC1)[C@@]1(CCS(=O)(=O)c2ccccc2)COC(c2ccc(OCCCO)cc2)=N1`, the composite z-score is reported as 0.0641.
For `COCCOC(=O)N1C(=O)[C@@]2(c3cc(C#Cc4ccc(OC)cc4)ccc31)[C@H](C(N)=O)[C@H]1C(=O)O[C@H](c3ccccc3)[C@H](c3ccccc3)N1[C@@H]2c1ccc(OCCO)cc1`, the composite z-score was -0.178.
`C=C[C@H](C)[C@H](OC(=O)Nc1ccc(SC)cc1)c1ccc(O)c2ccccc12` showed a composite z-score of -0.579.
`C=C(CCCC)/C(=C/C[C@H](OC(=O)c1ccncc1)c1ccc(CO)o1)c1cc(C(=O)OC)ccc1OC` gave a composite z-score of 0.0946.
For `CN1C(=O)C2C=CC(C(O)c3cccc4ccccc34)N(NC(=O)OC(C)(C)C)C2C1=O` (stereo unspecified), the composite z-score was 1.33.
Work on `COc1cc2c(cc1OC)CN(C(=O)[C@@H]1[C@H]3C(=O)O[C@H](c4ccccc4)[C@H](c4ccccc4)N3[C@H](c3ccc(OCCO)cc3)[C@@]13C(=O)Nc1ccc(C#CCCO)cc13)CC2` yielded a composite z-score of -0.0226.
In the case of `NCCCCCCNC(=O)[C@H]1C[C@H]2C(=O)N3CCC[C@H]3C(=O)N2[C@H]1c1ccc(O)cc1`, the composite z-score is reported as 0.0237.
Compound `C[C@H]1NC(=O)C([C@@H](C)OCc2ccccc2)NC(=O)[C@@]23C(=O)N[C@@H](Cc4ccccc4)C2[C@H](C)[C@@]2(C)O[C@H]2C3/C=C/CC/C=C/CNC1=O` (stereo partly specified) has a composite z-score of 0.0094.
Compound `O=C1O[C@@H](c2ccccc2)[C@@H](c2ccccc2)N2[C@@H](c3ccc(O)cc3)[C@]3(C(=O)Nc4ccc(C#CC5=CCCCC5)cc43)[C@@H](C(=O)Nc3nc4ccccc4s3)[C@H]12` has a composite z-score of 0.307.
For `CC(C)(C)N1CC=CC23O[C@@H]4C=CCCOC(=O)C4[C@H]2C(=O)N(CCCO)[C@@H]3C1=O` (stereo partly specified), the composite z-score was 1.43.
For `CN(C)CCCCNC(=O)[C@H]1C[C@H]2C(=O)N[C@@H](CCCC[N+](C)(C)C)C(=O)N2[C@H]1c1cccc(OCCO)c1`, the composite z-score was -0.124.
Compound `CCCCC(CC)C(O)C1C=CC2C(=O)NC(=O)C2N1Nc1ccccn1` (stereo unspecified) has a composite z-score of 0.189.
Compound `C[N+](C)(C)CCCCCCNC(=O)[C@@H]1C[C@@H]2C(=O)NCC(=O)N2[C@@H]1c1cccc(OCCO)c1` has a composite z-score of -0.253.
With `CCCCC=C[C@@H](NC(=O)CCc1ccccc1)c1ccccc1` the composite z-score was 0.401.
For `C[N+](C)(C)CCCCCCNC(=O)[C@H]1C[C@H]2C(=O)N3CCC[C@H]3C(=O)N2[C@H]1c1cccc(OCCO)c1`, the composite z-score was 0.273.
`COc1cccc(C)c1NC(=O)O[C@H]1[C@H](OC(=O)Nc2ccccc2)[C@H](OC(=O)Nc2ccccc2)[C@@H](OC)O[C@@H]1CO` showed a composite z-score of 0.245.
In the case of `CC(C)NC(=O)[C@@]1(Cc2ccccc2I)c2ccccc2C(=O)N(Cc2ccccc2C(F)(F)F)[C@H]1c1ccc(CO)cc1`, the composite z-score is reported as 0.474.
With `COCCCNC(=O)[C@@]1(Cc2ccccc2CN=[N+]=[N-])N=C(c2ccc(OCCCO)cc2)O[C@H]1c1ccccc1N=[N+]=[N-]` the composite z-score was 1.05.
Work on `C=C(C)[C@@H]1CC=C(C(O)C2C=CC3C(=O)N(C4CCCCC4)C(=O)C3N2Nc2ccc(OC)cc2)CC1` (stereo partly specified) yielded a composite z-score of 0.326.
For `C=CCC(OC(C)=O)[C@@H]1[C@@H](N(Cc2ccc(-c3ccccc3)cc2)C(=O)Cc2ccc(OC)cc2)c2cc(OCCCO)ccc2N1C(=O)c1ccc(-c2ccccc2)cc1` (stereo partly specified), the composite z-score was 0.073.
For `CC(C)=CCCC(C)=CC(O)C1C=CC2C(=O)N(c3ccccc3)C(=O)C2N1Nc1ccc([N+](=O)[O-])cc1` (stereo unspecified), the composite z-score was -0.0499.
